For 18 molecules, outcome and AC50 results are on record in PubChem BioAssay (EPA / NIEHS).

What is called AC50 is the concentration at which the activity in the assay is half-maximal.

Common to all, as to conditions: mRNA level, 48 h; actives raise or lower the signal
Read-out in assay [1]: Peroxisomal acyl-coenzyme A oxidase 1 (ACOX1) gene, ACOX1 (gene 51)
Kind of assay: LTEA_HepaRG_ACOX1: Life Technologies and Expression Analysis (LTEA) Assay for Peroxisomal acyl-coenzyme A oxidase 1 (ACOX1) gene using HepaRG (AID 2283467). In a few lines:
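HepaRG, 48 h chemical exposure, 8-pt half-log series from 100 uM top, 0.5% DMSO vehicle, duplicates. Readout: ACOX1 mRNA by Fluidigm qRT-PCR, housekeeping-normalized; bidirectional fit vs DMSO baseline.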

Read-out in assay [2]: Alkaline Phosphatase, Placental (ALPP) gene, ALPP (gene 250)
Kind of assay: LTEA_HepaRG_ALPP: Life Technologies and Expression Analysis (LTEA) Assay for Alkaline Phosphatase, Placental (ALPP) gene using HepaRG (AID 2283468).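 As to AC50: differentiated human HepaRG liver cells in serum-free induction medium; ALPP transcript by TaqMan qRT-PCR normalized to ACTB GAPDH and POLR2A.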 The gist of the method: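 Expression of ALPP was quantified by qRT-PCR against three housekeeping genes in human HepaRG cultures treated for 48 h with an eight-point concentration series up to 100 uM. Activity in either direction was fitted relative to 0.5% DMSO.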

Read-out in assay [3]: Bcl-2 (BAD) gene, BAD (gene 572)
Kind of assay: LTEA_HepaRG_BAD: Life Technologies and Expression Analysis (LTEA) Assay for Bcl-2 (BAD) gene using HepaRG (AID 2283469). The gist of the method:
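HepaRG, 48 h exposure, 8-pt half-log curve from 100 uM in 0.5% DMSO, duplicates. Readout: TaqMan qRT-PCR for BAD mRNA, housekeeping-normalised (ACTB/GAPDH/POLR2A); gain or loss fitted against DMSO baseline.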

Read-out in assay [4]: Bcl-2 (BAX) gene, BAX (gene 581)
Kind of assay: LTEA_HepaRG_BAX: Life Technologies and Expression Analysis (LTEA) Assay for Bcl-2 (BAX) gene using HepaRG (AID 2283470). In a few lines: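 Cells were thawed, plated for 48 h, moved to serum-free induction medium and dosed for 48 h (highest concentration 100 uM, half-log steps, 0.5% DMSO). Total RNA was then analysed for BAX expression by qRT-PCR.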

Read-out in assay [5]: adenosine kinase (ADK) gene, ADK (gene 132)
Kind of assay: LTEA_HepaRG_ADK: Life Technologies and Expression Analysis (LTEA) Assay for adenosine kinase (ADK) gene using HepaRG (AID 2283471). In a few lines:
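Read-out is ADK transcript level measured by qRT-PCR and normalised to three housekeeping genes. Cells are human HepaRG, dosed for 48 h at up to 100 uM in 0.5% DMSO. Gain or loss of signal is fitted against DMSO controls.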

Read-out in assay [6]: Alpha-fetoprotein (AFP) gene, AFP (gene 174)
Kind of assay: LTEA_HepaRG_AFP: Life Technologies and Expression Analysis (LTEA) Assay for Alpha-fetoprotein (AFP) gene using HepaRG (AID 2283472).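 As to AC50: AFP transcript by TaqMan qRT-PCR normalized to ACTB GAPDH and POLR2A.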 The gist of the method:
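Chemicals were tested on differentiated HepaRG cells for 48 hours at eight concentrations up to 100 uM, with 0.5% DMSO as vehicle. AFP expression was then quantified by qRT-PCR and analyzed for gain or loss relative to DMSO.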

Read-out in assay [7]: BCL2L11 (gene 10018)
Kind of assay: LTEA_HepaRG_BCL2L11: Life Technologies and Expression Analysis (LTEA) Assay for Bcl-2 (BCL2L11) gene using HepaRG (AID 2283473). The gist of the method:
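Cells were plated, cultured 48 h, switched to serum-free induction medium, then dosed in duplicate for 48 h at eight half-log concentrations up to 100 uM. Lysates underwent RNA isolation and TaqMan qRT-PCR; gain or loss versus DMSO was fitted.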

Read-out in assay [8]: Apolipoprotein A-V (APOA5) gene, APOA5 (gene 116519)
Kind of assay: LTEA_HepaRG_APOA5: Life Technologies and Expression Analysis (LTEA) Assay for Apolipoprotein A-V (APOA5) gene using HepaRG (AID 2283474). The gist of the method:
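Human liver HepaRG cells are treated 48 h with test chemicals (100 uM top, half-log dilutions, 0.5% DMSO). APOA5 mRNA induction or loss is measured by qRT-PCR relative to vehicle.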

Read-out in assay [9]: Apoptosis regulator Bcl-2 (Homo sapiens) (UniProt P10415)
In words: LTEA_HepaRG_BCL2: Life Technologies and Expression Analysis (LTEA) Assay for Bcl-2 gene using HepaRG (AID 2283475). In a few lines: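 Plated human HepaRG cells are exposed to test chemicals for 48 h across eight concentrations from 100 uM downward in half-log steps (0.5% DMSO). BCL2 expression is then measured by qRT-PCR with housekeeping normalisation and fitted bidirectionally against vehicle.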

Read-out in assay [10]: ATP-citrate lyase (ACLY), ACLY (gene 47)
Kind of assay: LTEA_HepaRG_ACLY: Life Technologies and Expression Analysis (LTEA) Assay for ATP-citrate lyase (ACLY) using HepaRG (AID 2283466). The gist of the method:
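qRT-PCR readout of ACLY transcript after 48 h chemical treatment of HepaRG cells; expression normalized to three housekeeping genes. Eight-point half-log series, highest 100 uM, 0.5% DMSO vehicle. Gain or loss fitted against DMSO baseline.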

SMILES strings stand for the structures. Activity calls are given as the source filed them. The calls were made as follows: active = hit-call score of the fitted dose curve at least 0.9, where 1 is the maximum; inactive = score below 0.9.

Chain of Apoptosis regulator Bcl-2 (Homo sapiens) (P10415 whole entry, looked up): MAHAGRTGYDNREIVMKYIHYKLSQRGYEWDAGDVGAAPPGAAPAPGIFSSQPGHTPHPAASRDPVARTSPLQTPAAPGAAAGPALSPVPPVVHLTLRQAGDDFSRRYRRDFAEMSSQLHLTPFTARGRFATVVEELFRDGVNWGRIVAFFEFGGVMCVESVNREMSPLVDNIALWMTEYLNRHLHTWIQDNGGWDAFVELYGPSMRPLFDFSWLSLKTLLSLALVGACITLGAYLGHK

Take `Cc1ccc2oc(CN(Cc3ccccc3)C(=O)Nc3c(F)cc(F)cc3F)c(-c3ccc(Cl)cc3)c2c1`: the call in [1], in [2], in [3], in assay [4], in assay [5] and in assay [7] was inactive. Moreover, the AC50 in assay [6] was 32 µM (active); in assay [8] it was 44.2 µM (active); in assay [9], 44.2 µM (active).
With `Clc1cc(Cl)c2c(c1)N=C1CCCCCN1C2`, the molecule was classed as inactive in assay [10], in [1], in assay [2], in assay [3], in assay [4] and in assay [5]. In addition, the molecule was called inactive in assay [7], in [8] and in assay [9]. Further, the AC50 in assay [6] was 25 µM (active).
Consider `CCCCCCCCCCCCO`, for which the molecule was classed as inactive in assay [10], in [1], in assay [2], in assay [3], in [4] and in assay [6]. Further, the molecule was classed as inactive in [7] and in assay [9].
For `CC1=CC(=O)/C(=C(/C)O)C(=O)O1`, the call in assay [10], in assay [1], in assay [2], in assay [3], in assay [4] and in [5] was inactive. For the same molecule, the result in assay [6], in assay [7], in assay [8] and in assay [9] was inactive.
In the case of `CO[C@H]1/C=C/O[C@@]2(C)Oc3c(C)c(O)c4c(O)c(c(/C=N/N5CCN(C)CC5)c(O)c4c3C2=O)NC(=O)/C(C)=C\C=C\[C@H](C)[C@H](O)[C@@H](C)[C@@H](O)[C@@H](C)[C@H](OC(C)=O)[C@@H]1C`, the molecule was called inactive in assay [10], in assay [1], in [3], in assay [4], in [7] and in assay [9]. Moreover, the AC50 in assay [2] is 31.2 µM (active); in assay [6] it was 13 µM (active).
As for `COCC(C)OCC(C)OCC(C)O` (stereo not given), the outcome in [10], in [1], in [2], in assay [3], in assay [4] and in assay [5] was inactive. The molecule was called inactive in assay [6], in assay [7], in [8] and in assay [9].
On to `NCc1cccc(C2CCN(C(=O)c3ccc(C#Cc4ccccc4F)o3)CC2)c1`, for which the molecule was classed as inactive in assay [10], in [1], in assay [3], in [4] and in assay [9]. Further, the AC50 in [2] is 46.2 µM (active); in assay [6], 83.7 µM (active); in assay [7], 83.1 µM (active); in assay [8], 80.5 µM (active).
For the molecule `O=C(Nc1ccc(Cl)cc1)Nc1ccc(Cl)c(Cl)c1`, the AC50 in [10] was 17.5 µM (active); in assay [1], 18.5 µM (active); in [2], 19.6 µM (active); in assay [4], 29.2 µM (active); in assay [5], 22.6 µM (active); in assay [9], 11.9 µM (active). The molecule was classed as inactive in assay [3], in assay [6] and in assay [7].
Turning to `CCCCCCCCOc1ccc(C(=O)c2ccccc2)c(O)c1`, the result in assay [10], in [1], in [2], in assay [3], in assay [4] and in [5] was inactive. Also, the result in [6], in [7] and in [9] was inactive.
Take `O=C1CCC(C2CCCCC2)CC1`: the result in [10], in assay [1], in assay [2], in assay [3], in [4] and in assay [6] was inactive. For the same molecule, the call in assay [7] and in [9] was inactive.
In the case of `O=C(O)c1ccccc1-n1cc(C(=O)O)c(=O)c2cc(Nc3c(F)cc(F)cc3Cl)c(Cl)cc21`, the call in assay [10], in [1], in assay [3], in assay [4], in [6] and in assay [7] was inactive. In addition, the result in assay [8] and in [9] was inactive. The AC50 in assay [2] was 0.0892 µM (active).
For `O=C1O[C@H]([C@@H](O)CO)C(O)=C1O`, the outcome in assay [10], in assay [1], in assay [2], in [3], in [4] and in [6] was inactive. For the same molecule, the result in assay [7] and in [9] was inactive.
Regarding `CC[C@@H]1C[C@H](N(Cc2cc(C(F)(F)F)cc(C(F)(F)F)c2)C(C)=O)c2cc(C(F)(F)F)ccc2N1C(=O)OC(C)C`, the molecule was called inactive in assay [10], in assay [1], in assay [2], in assay [3], in [4] and in assay [6]. Moreover, the outcome in assay [7], in [8] and in assay [9] was inactive.
As for `CCCCCCCCOC(=O)c1cc(O)c(O)c(O)c1`, the result in assay [10], in assay [1], in assay [3], in [4], in assay [5] and in [6] was inactive. Moreover, the molecule was called inactive in [7], in assay [8] and in [9]. The AC50 in assay [2] is 11.5 µM (active).
Consider `Cc1cn([C@H]2C[C@H](N=[N+]=[N-])[C@@H](CO)O2)c(=O)[nH]c1=O`, for which the call in assay [10], in assay [1], in assay [2], in assay [3], in assay [4] and in assay [6] was inactive. For the same molecule, the outcome in [7], in assay [8] and in [9] was inactive.
Regarding `OCCO`, the call in [10], in assay [1], in assay [2], in assay [3], in [4] and in [6] was inactive. Moreover, the result in assay [7] and in [9] was inactive.
In the case of `O=C(O)Cn1c(=O)n(Cc2ccc(Br)cc2F)c(=O)c2ccc(Cl)cc21`, the molecule was called inactive in [10], in assay [1], in assay [2], in assay [3], in assay [4] and in assay [6]. The molecule was classed as inactive in assay [7] and in assay [9].
With `Cc1c2ccccc2c(C)c2c1ccc1ccccc12`, the outcome in [10], in assay [3] and in assay [5] was inactive. Further, the AC50 is 27.7 µM (active) in [1]; 39.7 µM (active) in assay [2]; 63.1 µM (active) in [4]; 51.5 µM (active) in assay [6]; 29.6 µM (active) in [7]; 78.3 µM (active) in [9].
